Measurements reported in PubChem BioAssay AID1159580 (chemical genetic matrix, 2015).
Among all 5,500 compounds or so, about 2,000 (36%) were called active. Inconclusive results (about 18%) are left out. Cut-off read from the data, not from the text of the source: active = normalized growth mostly below about 0.91 (no sharp cut-off); inconclusive = no clear call, values can overlap the other calls; inactive = mostly above about 0.92. The list shows a part of the results.

Assay: chemical genetic growth profiling, strain panel (AID 1159580);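 note: tested at 20 µM; growth read once vehicle control cultures reached saturation at 30 °C; 1 = growth at the plate median or of vehicle wells; lower values mean less growth of the strain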
Settings: growth OD

Measured: normalized growth

CC[C@H](CCC(C)[C@H]1CCC2C3CCC4C[C@@H](O)CC[C@]4(C)C3CC[C@@]21C)C(C)C (stereo partly drawn)
inactive: S. cerevisiae deletion strains, locus YKL009W, strain mrt4, hits give low values 1.02 | S. cerevisiae deletion strains, locus YKL068W, hits give low values 1.01 | S. cerevisiae deletion strains, locus YKL085W, strain MDH1 (second series), hits give low values 1.01 | S. cerevisiae deletion strains, locus YKL085W, strain MDH1, hits give low values 1.01 | S. cerevisiae deletion strains, locus YKL160W, strain elf1, hits give low values 1.02 | S. cerevisiae deletion strains, locus YKR001C, strain vps1, hits give low values 1.04 | S. cerevisiae deletion strains, locus YKR026C, strain gcn3, hits give low values 0.988 | S. cerevisiae deletion strains, locus YKR091W, strain srl3, hits give low values 0.992 | S. cerevisiae deletion strains, locus YLL001W, strain dnm1, hits give low values 1.01 | S. cerevisiae deletion strains, locus YLL026W, hits give low values 0.991 | S. cerevisiae deletion strains, locus YLL041C, strain sdh2, hits give low values 0.969 | S. cerevisiae deletion strains, locus YLR027C, strain aat2, hits give low values 0.987 | S. cerevisiae deletion strains, locus YLR039C, strain RIC1, hits give low values 0.995 | S. cerevisiae deletion strains, locus YLR058C, strain SHM2, hits give low values 1.01 | S. cerevisiae deletion strains, locus YLR102C, strain apc9, hits give low values 1.01 | S. cerevisiae deletion strains, locus YLR113W, strain HOG1, hits give low values 0.991 | S. cerevisiae deletion strains, locus YLR221C, strain rsa3, hits give low values 1.03 | S. cerevisiae deletion strains, locus YLR258W, strain gsy2, hits give low values 0.988 | S. cerevisiae deletion strains, locus YLR262C, strain YPT6 (second series), hits give low values 0.97 | S. cerevisiae deletion strains, locus YLR262C, strain YPT6, hits give low values 1.02 | S. cerevisiae deletion strains, locus YLR268W, strain sec22, hits give low values 1.02 | S. cerevisiae deletion strains, locus YLR320W, strain mms22, hits give low values 1.02 | S. cerevisiae deletion strains, locus YLR330W, strain CHS5, hits give low values 1.01 | S. cerevisiae deletion strains, locus YLR342W, strain FKS1 (second series), hits give low values 1.01 | S. cerevisiae deletion strains, locus YLR342W, strain FKS1, hits give low values 0.978 | S. cerevisiae deletion strains, locus YLR357W, strain rsc2, hits give low values 0.98 | S. cerevisiae deletion strains, locus YLR370C, strain arc18, hits give low values 0.98 | S. cerevisiae deletion strains, locus YLR371W, strain rom2, hits give low values 1.01 | S. cerevisiae deletion strains, locus YLR384C, strain iki3, hits give low values 0.986 | S. cerevisiae deletion strains, locus YLR418C, strain cdc73, hits give low values 1 | S. cerevisiae deletion strains, locus YML016C, strain PPZ1, hits give low values 1.01 | S. cerevisiae deletion strains, locus YML032C, strain rad52, hits give low values 1.01 | S. cerevisiae deletion strains, locus YML120C, strain ndi1, hits give low values 0.989 | S. cerevisiae deletion strains, locus YML124C, strain tub3, hits give low values 1.01 | S. cerevisiae deletion strains, locus YMR058W, strain fet3, hits give low values 0.967 | S. cerevisiae deletion strains, locus YMR078C, strain ctf18, hits give low values 1.01 | S. cerevisiae deletion strains, locus YMR125W, strain sto1, hits give low values 0.969 | S. cerevisiae deletion strains, locus YMR129W, hits give low values 0.982 | S. cerevisiae deletion strains, locus YMR205C, strain PFK2, hits give low values 1.01 | S. cerevisiae deletion strains, locus YMR223W, strain ubp8, hits give low values 0.988 | S. cerevisiae deletion strains, locus YMR231W, strain pep5, hits give low values 0.975 | S. cerevisiae deletion strains, locus YMR263W, strain SAP30, hits give low values 1.01 | S. cerevisiae deletion strains, locus YMR307W, strain GAS1, hits give low values 0.973 | S. cerevisiae deletion strains, locus YNL067W, strain RPL9B, hits give low values 1 | S. cerevisiae deletion strains, locus YNL071W, strain lat1, hits give low values 0.974 | S. cerevisiae deletion strains, locus YNL153C, strain GIM3, hits give low values 1 | S. cerevisiae deletion strains, locus YNL183C, strain NPR1, hits give low values 0.974 | S. cerevisiae deletion strains, locus YNL209W, strain ssb2, hits give low values 1 | S. cerevisiae deletion strains, locus YNL233W, strain BNI4, hits give low values 1 | S. cerevisiae deletion strains, locus YNL248C, strain rpa49, hits give low values 0.975 | S. cerevisiae deletion strains, locus YNL250W, strain rad50, hits give low values 1 | S. cerevisiae deletion strains, locus YNL271C, strain bni1, hits give low values 1.01 | S. cerevisiae deletion strains, locus YNL298W, strain CLA4, hits give low values 1.02 | S. cerevisiae deletion strains, locus YNL307C, strain MCK1, hits give low values 1.01 | S. cerevisiae deletion strains, locus YNL322C, strain KRE1 (second series), hits give low values 0.982 | S. cerevisiae deletion strains, locus YNL322C, strain KRE1, hits give low values 1 | S. cerevisiae deletion strains, locus YNR049C, strain mso1, hits give low values 0.984 | S. cerevisiae deletion strains, locus YNR052C, strain pop2, hits give low values 1.02 | S. cerevisiae deletion strains, locus YOL012C, strain htz1 0.67 | S. cerevisiae deletion strains, locus YOL147C, strain pex11, hits give low values 1 | S. cerevisiae deletion strains, locus YOR001W, strain rrp6, hits give low values 0.949 | S. cerevisiae deletion strains, locus YOR061W, strain CKA2, hits give low values 1.02 | S. cerevisiae deletion strains, locus YOR069W, strain VPS5, hits give low values 1.01 | S. cerevisiae deletion strains, locus YOR070C, strain gyp1, hits give low values 1.02 | S. cerevisiae deletion strains, locus YOR080W, strain dia2, hits give low values 0.988 | S. cerevisiae deletion strains, locus YOR083W, strain WHI5, hits give low values 1.03 | S. cerevisiae deletion strains, locus YOR106W, strain vam3, hits give low values 0.998 | S. cerevisiae deletion strains, locus YOR136W, strain idh2, hits give low values 1.01 | S. cerevisiae deletion strains, locus YOR144C, strain elg1, hits give low values 1.01 | S. cerevisiae deletion strains, locus YOR184W, strain ser1, hits give low values 1.02 | S. cerevisiae deletion strains, locus YOR231W, strain MKK1, hits give low values 1.01 | S. cerevisiae deletion strains, locus YOR265W, strain rbl2, hits give low values 1.02 | S. cerevisiae deletion strains, locus YOR270C, strain vph1, hits give low values 0.979 | S. cerevisiae deletion strains, locus YOR290C, strain snf2, hits give low values 0.995 | S. cerevisiae deletion strains, locus YOR316C, strain cot1, hits give low values 1.01 | S. cerevisiae deletion strains, locus YPL051W, strain arl3, hits give low values 0.995 | S. cerevisiae deletion strains, locus YPL055C, strain LGE1, hits give low values 1 | S. cerevisiae deletion strains, locus YPL078C, strain atp4, hits give low values 0.989 | S. cerevisiae deletion strains, locus YPL106C, strain sse1, hits give low values 0.994 | S. cerevisiae deletion strains, locus YPL240C, strain hsp82, hits give low values 0.987 | S. cerevisiae deletion strains, locus YPL241C, strain CIN2, hits give low values 1 | S. cerevisiae deletion strains, locus YPL256C, strain CLN2, hits give low values 1.02 | S. cerevisiae deletion strains, locus YPR119W, strain clb2, hits give low values 1.01 | S. cerevisiae deletion strains, locus YPR141C, strain kar3, hits give low values 1.01 | S. cerevisiae deletion strains, locus YPR163C, strain tif3, hits give low values 1.01 | S. cerevisiae deletion strains, locus YPR167C, strain met16, hits give low values 1 | S. cerevisiae deletion strains, strain wtn01, hits give low values 1.02 | S. cerevisiae strains, strain wild type, hits give low values 1.01
